Pf growth 48h: Primary qHTS for delayed death inhibitors of the malarial parasite plastid, 48 hour incubation | P. falciparum luciferase growth in erythrocytes, 48 h | Potency, µM (series often up to 28.7 µM), usual class: inhibitors | actives 5.9% (n = 310,000)
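A one-generation exposure of luciferase-tagged malaria parasites in RPMI 1640/Albumax erythrocyte culture, 37 C and 5% CO2. Inhibition is inferred from decreased luminescence after adding detection reagent.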
CHX counter: Cycloheximide Counterscreen for Small Molecule Inhibitors of Shiga Toxin; cell reporter, cycloheximide protein synthesis inhibition counterscreen; max response, %; actives 12% (n = 300,000); in the data active = max response mostly above about 13%, no sharp cut-off; inactive = mostly below about 14%; note: read at 38.3 µM for the half of the compounds with a filed dose
Pf growth 96h: Primary qHTS for delayed death inhibitors of the malarial parasite plastid, 96 hour incubation | P. falciparum luciferase reporter growth, 96 h | Potency, µM (doses to about 28.7 µM), usual class: inhibitors | actives 6.9% (n = 320,000) | AID 504834, 2011
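Parasite growth measured via integrated firefly luciferase reporter in P. falciparum. Infected erythrocytes at 2% hematocrit, 0.05% parasitemia final were treated 96 hours at 37 C under 5% CO2, and luminescence was read.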
NS1 inh: qHTS Assay for Inhibitors of Influenza NS1 Protein Function; Potency, µM (doses to about 46.1 µM); actives 0.4% (n = 270,000); calls by dose curve; note: actives are rising curves; nearly all actives have a fitted effect of over 50% in size
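Read-out: OD600 growth recovery of NS1-expressing budding yeast. Cells grown overnight at 30C in -URA glucose medium, washed, resuspended and diluted 1:100 in 2% galactose assay medium, pH 6.0. Same strain lacking NS1 served as positive control.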
Shiga toxin inh: A qHTS for Small Molecule Inhibitors of Shiga Toxin; inhibition, % at 38.7 µM; Vero cells, Shiga toxin protein synthesis inhibition reporter; actives 9.2% (n = 290,000); AID 2315, 2010; in the data active = inhibition mostly above about 28%, no sharp cut-off; inactive = mostly below about 43%
Sm TGR inh: qHTS Assay for the Inhibitors of Schistosoma Mansoni Peroxiredoxins | Schistosoma mansoni thioredoxin glutathione reductase (TGR), Q962Y6 | purified TGR, DTNB reduction, TNB absorbance 405 nm | Potency, µM (top dose mostly 114 µM), most hits filed as inhibitors | actives 3% (n = 360,000); note: nearly all actives have a fitted effect of over 60% in size
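First, TGR (20 nM dispensed) and NADPH were mixed with compound. Second, a 15 min room-temperature incubation followed. Third, further NADPH and then DTNB were added to start the reaction. Finally, TNB absorbance was monitored kinetically.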
Each line names hits and unclear results; the compound was inactive in the other large screens. Sampled rows, rich in hits. Any-hit rate of the full collection: about 21%. Unless noted, calls come from the whole dose curve; as a rule, active = well fitted curve in the direction sought with a large enough effect; inconclusive = small, poorly fitted or top-dose-only effect, or another doubt; inactive = no such curve, though single readings can be large; an effect the other way counts as inactive or inconclusive.

COCCN=C1Sc2nc3ccc(C)cc3cc2CN1Cc1ccco1	CHX counter 52, Pf growth 96h inconclusive, Shiga toxin inh 114 (no result: Pf growth 48h)
Cc1ccc(S(=O)(=O)N2CCOCC2)cc1NC(=O)CSc1nnc2cc(C)c3ccccc3n12	Pf growth 48h 5.9µM, Pf growth 96h 13µM
Cc1cc(C)nc(NS(=O)(=O)c2ccc(N=NN(C)C)cc2)n1	none
Cc1ccc(-n2c(SCC(=O)Nc3cc(S(=O)(=O)N4CCOCC4)ccc3Cl)nc3ccccc3c2=O)cc1	Pf growth 48h 10µM, Pf growth 96h 2.9µM, NS1 inh inconclusive
O=C(CSc1nc2ccccc2c(=O)n1-c1ccc(F)cc1)Nc1ccc2c(c1)CCC2	Pf growth 48h 9.3µM, Pf growth 96h 9.3µM, NS1 inh inconclusive
O=C(CSc1nc2ccccc2c(=O)n1-c1ccc(F)cc1)Nc1ccc(Cl)c(S(=O)(=O)N2CCOCC2)c1	Pf growth 48h 9.3µM, Pf growth 96h 5.9µM, NS1 inh inconclusive
CCOc1ccc2nc3c(cc2c1)CN(CCOC)C(=NCCOC)S3	Pf growth 48h inconclusive, Pf growth 96h inconclusive
Cc1ccc(-c2nc(SCC(=O)Nc3cc(S(=O)(=O)N4CCCCC4)ccc3Cl)n[nH]2)cc1	CHX counter 17, Pf growth 96h inconclusive, NS1 inh inconclusive
Nc1cc(=O)[nH]c(SCC(=O)Nc2cc(S(=O)(=O)N3CCOCC3)ccc2Cl)n1	none (no result: NS1 inh)
CC(=O)c1cccc(NC(=O)CSc2ncc(C(=O)Nc3ccccc3)c(=O)n2C)c1	none (no result: CHX counter, NS1 inh, Shiga toxin inh)
Cc1cc(C)n(-c2cc(N3CCN(S(=O)(=O)c4ccc(Br)cc4)CC3)ccc2[N+](=O)[O-])n1	Pf growth 48h inconclusive, Pf growth 96h inconclusive, NS1 inh inconclusive
NC(=O)c1cc(-c2ccccc2)sc1NC(=O)CN1CCCCC1	CHX counter 11, Pf growth 96h inconclusive
Fc1cccc(Cl)c1/C=N\N=C1c2ccccc2-c2ccccc21	none (no result: Pf growth 48h, CHX counter, Pf growth 96h, Shiga toxin inh, Sm TGR inh)
CCOC(=O)C1=NN(C(=O)COc2ccccc2)C(O)(c2ccc(Br)cc2)C1 (centres undefined)	Pf growth 96h 2.9µM (no result: Sm TGR inh)
Cc1cc(SCC(=O)Nc2cccc(S(=O)(=O)N3CCOCC3)c2)nc2ccccc12	Pf growth 96h inconclusive
Nc1ccc2c(c1)Cc1ccccc1-2	CHX counter 34, Shiga toxin inh 64
CC(=O)c1cccc(N(CC(=O)NC2CCCCC2)C(=O)CNC(=O)c2cccs2)c1	none
COCCCNc1nc(N)c([N+](=O)[O-])c(N2CCCCCC2)n1	Pf growth 48h inconclusive
Cc1cc(C)c(S(=O)(=O)N2CCN(c3ccc([N+](=O)[O-])c(-n4nc(C)cc4C)c3)CC2)c(C)c1	Pf growth 48h 4.1µM, Pf growth 96h 1.3µM
Cc1ccccc1OC(=O)c1cccc(S(=O)(=O)N2CCN(C)CC2)c1	none (no result: CHX counter, NS1 inh, Shiga toxin inh)
CC(=O)Nc1sc(NC(=O)c2ccc([N+](=O)[O-])cc2)nc1-c1cccs1	Pf growth 48h inconclusive, Pf growth 96h inconclusive
CC(=O)Nc1sc(NC(=O)c2ccc(Cl)cc2)nc1-c1cccs1	none
COC(=O)C1CCCN1S(=O)(=O)c1ccccc1NC(=O)c1cc(OC)c(OC)c(OC)c1 (centres undefined)	Pf growth 48h inconclusive
Cc1ccc(S(=O)(=O)N2CCOCC2)cc1NC(=O)CSc1ncccn1	Pf growth 48h inconclusive (no result: CHX counter, NS1 inh, Shiga toxin inh)
CN1C(=O)N(CC(=O)N2CCN(c3ccccc3F)CC2)C(=O)C12CCCCC2	Pf growth 48h inconclusive (no result: CHX counter, NS1 inh, Shiga toxin inh)
CC(=O)Oc1cc2c(C(=O)NCc3ccncc3)c(C)oc2c2ccccc12	CHX counter 8.6, Pf growth 96h inconclusive
COCCN=C1Sc2nc3cc(C)c(C)cc3cc2CN1Cc1cccs1	Pf growth 48h 10µM, Pf growth 96h inconclusive
CCOC(=O)c1c(NC(=O)CCCOc2ccccc2C)sc2c1CCC(C)C2 (centres undefined)	none (no result: Pf growth 48h, CHX counter, Pf growth 96h, NS1 inh, Shiga toxin inh)
NC(=O)Nc1sc(-c2ccc(F)cc2)cc1C(N)=O	CHX counter 17 (no result: Pf growth 48h, Pf growth 96h, NS1 inh, Sm TGR inh)
CC(=O)Nc1sc(N/N=C\c2ccccc2)nc1-c1cccs1	Pf growth 48h inconclusive, CHX counter 31, Pf growth 96h inconclusive, Shiga toxin inh active
Cc1ccc([N+](=O)[O-])cc1N	none (no result: NS1 inh)
O=C(CSc1nc2ccccc2s1)Nc1cc(S(=O)(=O)N2CCOCC2)ccc1Cl	Pf growth 48h inconclusive, Pf growth 96h inconclusive
NC(=O)c1ccccc1NC(=O)CN1CCCCCC1	Pf growth 96h inconclusive
O=C(CSc1nc2ccccc2c(=O)n1-c1ccccc1F)Nc1ccc2c(c1)CCC2	Pf growth 48h inconclusive, Pf growth 96h inconclusive, NS1 inh inconclusive
Cc1oc(-c2ccccc2)cc1C(=O)NCc1ccncc1	none
Nc1nc(N)nc(-c2cccc(Cl)c2Cl)n1	none (no result: CHX counter, NS1 inh, Shiga toxin inh)
Nc1nc(SCC(=O)Nc2ccccc2Sc2ccccc2)n[nH]1	none (no result: Pf growth 96h)
CC(=O)Nc1sc(N/N=C\c2ccco2)nc1-c1cccs1	Pf growth 48h inconclusive, CHX counter 12, Pf growth 96h inconclusive, Sm TGR inh inconclusive
S=C(Nc1ccc2c(c1)Cc1ccccc1-2)Nc1ccc2c(c1)Cc1ccccc1-2	none (no result: Pf growth 48h, CHX counter, Pf growth 96h, Shiga toxin inh, Sm TGR inh)
Nc1ccc2c(c1)Cc1cc([N+](=O)[O-])ccc1-2	CHX counter 42, Pf growth 96h inconclusive, Shiga toxin inh 67 (no result: NS1 inh)
Cc1ccc(NC2=C(Cl)C(=O)OC2NC(=O)c2ccccc2)cc1 (centres undefined)	Pf growth 48h inconclusive, Pf growth 96h 1µM
Cc1nc(SCC(=O)Nc2cc(S(=O)(=O)N3CCOCC3)ccc2Cl)nc(C)c1C	Pf growth 48h inconclusive, Pf growth 96h 15µM (no result: CHX counter, NS1 inh, Shiga toxin inh)
Cc1ccc(-n2c(SCC(=O)Nc3cccc(S(=O)(=O)NC4=NCCCCC4)c3)nc3ccccc3c2=O)cc1	Pf growth 48h inconclusive, Pf growth 96h 3.7µM
CC(=O)Nc1sc(N/N=C\c2ccccc2Cl)nc1-c1cccs1	Pf growth 48h inconclusive, CHX counter 73, Pf growth 96h inconclusive, Shiga toxin inh 82
NC(=O)c1cc(-c2ccccc2)sc1NC(=O)Cc1ccc(S(=O)(=O)N2CCOCC2)s1	Pf growth 48h inconclusive
Cc1cc(NC(=O)COC(=O)c2cc([N+](=O)[O-])ccc2N2CCOCC2)ccc1Br	Pf growth 48h inconclusive, Pf growth 96h inconclusive (no result: CHX counter, NS1 inh, Shiga toxin inh)
O=C(O)C1=CC2c3ccccc3C1c1ccccc12	Pf growth 96h 10µM
O=C(CSc1nc2ccccc2c(=O)n1-c1ccc(F)c(Cl)c1)Nc1cccc(S(=O)(=O)N2CCOCC2)c1	Pf growth 48h inconclusive, Pf growth 96h 4.1µM, NS1 inh inconclusive
CCc1ccccc1NC(=O)c1cc2sc(Cl)cc2n1CC	none (no result: Pf growth 48h, CHX counter, Pf growth 96h, NS1 inh, Shiga toxin inh)
O=C(Cc1ccccc1)NC1c2ccccc2-c2ccccc21	Pf growth 96h inconclusive
CCn1nc(CC(=O)Nc2nnc(CC(=O)N3CCCC3)s2)c2ccccc2c1=O	NS1 inh 20µM
CCOc1cc(/C=N/Nc2nc(-c3cccs3)c(NC(C)=O)s2)ccc1O	Pf growth 48h inconclusive, CHX counter 20, Pf growth 96h inconclusive, Sm TGR inh inconclusive
